Data taken from PubChem BioAssay AID1159580 (chemical genetic matrix, 2015).
Out of some 5,500 compounds screened, about 2,000 (36%) were called active. Another 18% or so got no clear call; they are omitted. No stated cut-off is given here; in the data, active means normalized growth mostly below about 0.91 (no sharp cut-off); inconclusive means no clear call, values can overlap the other calls; inactive means mostly above about 0.92. The list shows a part of the results.

Experiment: chemical genetic growth profiling, strain panel (AID 1159580);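 further: tested at 20 µM; growth read once vehicle control cultures reached saturation at 30 °C; 1 = growth at the plate median or of vehicle wells; lower values mean less growth of the strain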
Settings: growth OD

Measured: normalized growth

C=C1c2cccc(O)c2C(O)=C2C(=O)[C@]3(O)C(O)=C(C(N)=O)C(=O)[C@@H](N(C)C)[C@@H]3[C@@H](O)[C@H]12
inactive: S. cerevisiae deletion strains, locus YJR075W, strain HOC1, hits give low values 0.992 | S. cerevisiae deletion strains, locus YKL009W, strain mrt4, hits give low values 1.03 | S. cerevisiae deletion strains, locus YKL068W, hits give low values 0.989 | S. cerevisiae deletion strains, locus YKL085W, strain MDH1 (second series), hits give low values 0.978 | S. cerevisiae deletion strains, locus YKL085W, strain MDH1, hits give low values 0.978 | S. cerevisiae deletion strains, locus YKL160W, strain elf1, hits give low values 1.02 | S. cerevisiae deletion strains, locus YKL190W, strain CNB1, hits give low values 0.992 | S. cerevisiae deletion strains, locus YKR001C, strain vps1, hits give low values 0.961 | S. cerevisiae deletion strains, locus YKR026C, strain gcn3, hits give low values 0.994 | S. cerevisiae deletion strains, locus YLL001W, strain dnm1, hits give low values 1.01 | S. cerevisiae deletion strains, locus YLL026W, hits give low values 1.02 | S. cerevisiae deletion strains, locus YLL041C, strain sdh2, hits give low values 1.02 | S. cerevisiae deletion strains, locus YLR027C, strain aat2, hits give low values 1.01 | S. cerevisiae deletion strains, locus YLR039C, strain RIC1, hits give low values 0.94 | S. cerevisiae deletion strains, locus YLR058C, strain SHM2, hits give low values 0.975 | S. cerevisiae deletion strains, locus YLR102C, strain apc9, hits give low values 1 | S. cerevisiae deletion strains, locus YLR113W, strain HOG1, hits give low values 0.986 | S. cerevisiae deletion strains, locus YLR221C, strain rsa3, hits give low values 0.996 | S. cerevisiae deletion strains, locus YLR258W, strain gsy2, hits give low values 1 | S. cerevisiae deletion strains, locus YLR262C, strain YPT6 (second series), hits give low values 1.01 | S. cerevisiae deletion strains, locus YLR262C, strain YPT6, hits give low values 0.967 | S. cerevisiae deletion strains, locus YLR268W, strain sec22, hits give low values 0.905 | S. cerevisiae deletion strains, locus YLR320W, strain mms22, hits give low values 1.01 | S. cerevisiae deletion strains, locus YLR330W, strain CHS5, hits give low values 0.969 | S. cerevisiae deletion strains, locus YLR342W, strain FKS1 (second series), hits give low values 0.979 | S. cerevisiae deletion strains, locus YLR342W, strain FKS1, hits give low values 1.01 | S. cerevisiae deletion strains, locus YLR357W, strain rsc2, hits give low values 1.01 | S. cerevisiae deletion strains, locus YLR370C, strain arc18, hits give low values 1.02 | S. cerevisiae deletion strains, locus YLR371W, strain rom2, hits give low values 0.991 | S. cerevisiae deletion strains, locus YLR384C, strain iki3, hits give low values 1.03 | S. cerevisiae deletion strains, locus YLR418C, strain cdc73, hits give low values 0.972 | S. cerevisiae deletion strains, locus YML016C, strain PPZ1, hits give low values 0.979 | S. cerevisiae deletion strains, locus YML032C, strain rad52, hits give low values 0.959 | S. cerevisiae deletion strains, locus YML120C, strain ndi1, hits give low values 1.01 | S. cerevisiae deletion strains, locus YML124C, strain tub3, hits give low values 0.991 | S. cerevisiae deletion strains, locus YMR058W, strain fet3, hits give low values 0.986 | S. cerevisiae deletion strains, locus YMR078C, strain ctf18, hits give low values 1 | S. cerevisiae deletion strains, locus YMR125W, strain sto1, hits give low values 0.998 | S. cerevisiae deletion strains, locus YMR129W, hits give low values 0.998 | S. cerevisiae deletion strains, locus YMR205C, strain PFK2, hits give low values 1.02 | S. cerevisiae deletion strains, locus YMR223W, strain ubp8, hits give low values 0.992 | S. cerevisiae deletion strains, locus YMR231W, strain pep5, hits give low values 1.01 | S. cerevisiae deletion strains, locus YMR263W, strain SAP30, hits give low values 0.976 | S. cerevisiae deletion strains, locus YMR307W, strain GAS1, hits give low values 1.02 | S. cerevisiae deletion strains, locus YNL067W, strain RPL9B, hits give low values 0.95 | S. cerevisiae deletion strains, locus YNL071W, strain lat1, hits give low values 1.03 | S. cerevisiae deletion strains, locus YNL128W, strain TEP1, hits give low values 0.976 | S. cerevisiae deletion strains, locus YNL153C, strain GIM3, hits give low values 0.925 | S. cerevisiae deletion strains, locus YNL183C, strain NPR1, hits give low values 0.922 | S. cerevisiae deletion strains, locus YNL209W, strain ssb2, hits give low values 1.01 | S. cerevisiae deletion strains, locus YNL233W, strain BNI4, hits give low values 0.965 | S. cerevisiae deletion strains, locus YNL248C, strain rpa49, hits give low values 1.06 | S. cerevisiae deletion strains, locus YNL250W, strain rad50, hits give low values 0.987 | S. cerevisiae deletion strains, locus YNL271C, strain bni1, hits give low values 0.954 | S. cerevisiae deletion strains, locus YNL298W, strain CLA4, hits give low values 0.981 | S. cerevisiae deletion strains, locus YNL307C, strain MCK1, hits give low values 1 | S. cerevisiae deletion strains, locus YNL322C, strain KRE1 (second series), hits give low values 1.01 | S. cerevisiae deletion strains, locus YNL322C, strain KRE1, hits give low values 0.991 | S. cerevisiae deletion strains, locus YNR049C, strain mso1, hits give low values 1.04 | S. cerevisiae deletion strains, locus YNR052C, strain pop2, hits give low values 0.982 | S. cerevisiae deletion strains, locus YOL006C, strain TOP1, hits give low values 0.891 | S. cerevisiae deletion strains, locus YOL012C, strain htz1 0.75 | S. cerevisiae deletion strains, locus YOL147C, strain pex11, hits give low values 0.995 | S. cerevisiae deletion strains, locus YOR001W, strain rrp6, hits give low values 1.04 | S. cerevisiae deletion strains, locus YOR061W, strain CKA2, hits give low values 0.979 | S. cerevisiae deletion strains, locus YOR069W, strain VPS5, hits give low values 1 | S. cerevisiae deletion strains, locus YOR070C, strain gyp1, hits give low values 1 | S. cerevisiae deletion strains, locus YOR080W, strain dia2, hits give low values 1.02 | S. cerevisiae deletion strains, locus YOR083W, strain WHI5, hits give low values 1.01 | S. cerevisiae deletion strains, locus YOR106W, strain vam3, hits give low values 1.01 | S. cerevisiae deletion strains, locus YOR136W, strain idh2, hits give low values 1 | S. cerevisiae deletion strains, locus YOR144C, strain elg1, hits give low values 1 | S. cerevisiae deletion strains, locus YOR184W, strain ser1, hits give low values 0.98 | S. cerevisiae deletion strains, locus YOR231W, strain MKK1, hits give low values 0.964 | S. cerevisiae deletion strains, locus YOR265W, strain rbl2, hits give low values 1.01 | S. cerevisiae deletion strains, locus YOR270C, strain vph1, hits give low values 1 | S. cerevisiae deletion strains, locus YOR290C, strain snf2, hits give low values 0.998 | S. cerevisiae deletion strains, locus YOR316C, strain cot1, hits give low values 0.988 | S. cerevisiae deletion strains, locus YPL051W, strain arl3, hits give low values 1 | S. cerevisiae deletion strains, locus YPL055C, strain LGE1, hits give low values 0.951 | S. cerevisiae deletion strains, locus YPL078C, strain atp4, hits give low values 1.03 | S. cerevisiae deletion strains, locus YPL106C, strain sse1, hits give low values 0.995 | S. cerevisiae deletion strains, locus YPL240C, strain hsp82, hits give low values 1.01 | S. cerevisiae deletion strains, locus YPL241C, strain CIN2, hits give low values 0.998 | S. cerevisiae deletion strains, locus YPL256C, strain CLN2, hits give low values 0.964 | S. cerevisiae deletion strains, locus YPR119W, strain clb2, hits give low values 0.994 | S. cerevisiae deletion strains, locus YPR141C, strain kar3, hits give low values 0.981 | S. cerevisiae deletion strains, locus YPR163C, strain tif3, hits give low values 0.992 | S. cerevisiae deletion strains, locus YPR167C, strain met16, hits give low values 0.983 | S. cerevisiae deletion strains, strain wtn01, hits give low values 0.932 | S. cerevisiae strains, strain wild type, hits give low values 0.969
